Data published in the supplement of paper PMC10515830.
Counter-ions that a name gives are not always drawn.

Assays:
Conditions in all cases: 10 µM; exposure time 6 h
[1] = test system: Danio rerio larvae (5 dpf); test: difference in excitability vs DMSO (percentage points); higher = more excitable than DMSO
Method in brief: (§1)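 Wild-type zebrafish larvae at 5 dpf were kept in 96-well plates and exposed for 6 h to 100 µL egg water holding library compound at a final concentration of 10 µM. From 3 h into exposure, the plates were held at 28.5 ℃ and photographed every 6 s through a 3-h programme of moving lines and 100 ms, 400Hz tones. Each behaviour was scored by Z-LaP Tracker, a DeepLabCut model, and averaged over 48 larvae per compound. Every value gives the compound mean minus the vehicle control mean, in percentage points.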

[2] = test system: Danio rerio larvae (5 dpf); test: difference in startle response vs DMSO (percentage points); higher = stronger startle than DMSO
Method in brief: as §1

[3] = test system: Danio rerio larvae (5 dpf); test: difference in activity during first hour vs DMSO (percentage points); higher = more activity than DMSO
Method in brief: as §1

[4] = test system: Danio rerio larvae (5 dpf); test: difference in habituation to acoustic stimuli vs DMSO (percentage points); higher = more habituation than DMSO
Method in brief: as §1

[5] = test system: Danio rerio larvae (5 dpf); test: difference in combined optomotor response to red, green and blue moving lines vs DMSO (percentage points); higher = stronger optomotor response than DMSO
Method in brief: as §1

SMILES | difference in excitability [1] | difference in startle response [2] | difference in activity during first hour [3] | difference in habituation to acoustic stimuli [4] | difference [5]
Cc1nnc(SCC2=C(C(=O)O)N3C(=O)[C@@H](NC(=O)Cn4cnnn4)[C@H]3SC2)s1 [Cefazolin (sodium salt)] | 9.87 | -2.79 | 7.43 | -0.463 | 5.77
Nc1nc(Cl)nc2c1ncn2[C@H]1C[C@H](O)[C@@H](CO)O1 [Cladribine] | -6.72 | -0.563 | -3.5 | -0.582 | 8.45
CO[C@@]1(NC(=O)Cc2cccs2)C(=O)N2C(C(=O)O)=C(COC(N)=O)CS[C@@H]21 [Cefoxitin (sodium salt)] | 2.72 | 3.22 | 3 | 1.06 | 10.4
O=c1[nH]c(=O)n([C@H]2C[C@H](O)[C@@H](CO)O2)cc1C(F)(F)F [Trifluorothymidine] | -0.163 | -3.06 | 5.45 | -4.69 | 1.93
O=C(C1CCCCC1)N1CC(=O)N2CCc3ccccc3C2C1 (stereo not given) [Praziquantel] | 27.3 | 13.2 | -17.7 | 11 | 10.4
CNC(=O)c1cc(Oc2ccc(NC(=O)Nc3ccc(Cl)c(C(F)(F)F)c3)cc2)ccn1 [Sorafenib] | 19.5 | -6.25 | -3.15 | -3.01 | -2.71
CC12CC3CC(C)(C1)CC(N)(C3)C2 [Memantine (hydrochloride)] | 4.15 | -1.38 | 1.52 | 2.49 | 3.21
Nc1nc(NC2CC2)c2ncn([C@H]3C=C[C@@H](CO)C3)c2n1 [Abacavir (sulfate)] | -1.01 | -0.154 | 7.36 | -0.118 | 5.64
COc1ccc(-c2ccc3cc(C(=O)O)ccc3c2)cc1C12CC3CC(CC(C3)C1)C2 [Adapalene] | -8.45 | 3.9 | -0.172 | -5 | 3.86
CC(=O)NS(=O)(=O)c1ccc(N)cc1 [Sulfacetamide (sodium salt)] | 9.42 | 1.32 | -8.28 | 4.81 | 7.06
Cc1cnc(C(=O)NCCc2ccc(S(=O)(=O)NC(=O)NC3CCCCC3)cc2)cn1 [Glipizide] | 0.585 | 1.17 | -9.11 | 5.88 | 8.81
CCCCCCOC(=O)NC(=N)c1ccc(NCc2nc3cc(C(=O)N(CCC(=O)OCC)c4ccccn4)ccc3n2C)cc1 [Dabigatran etexilate] | 7.34 | 2.07 | -7.27 | 0.895 | 2.07
CC(C)[N+](C)(CCOC(=O)C1c2ccccc2Oc2ccccc21)C(C)C [Propantheline (bromide)] | 4.4 | 5.21 | 4.15 | 4.81 | 5.08
CN(C)CCC=C1c2ccccc2C=Cc2ccccc21 [Cyclobenzaprine (hydrochloride)] | 17.5 | -6.94 | 6.26 | -8.81 | 14.9
COc1cc(C(=O)NS(=O)(=O)c2ccccc2C)ccc1Cc1cn(C)c2ccc(NC(=O)OC3CCCC3)cc12 [Zafirlukast] | 3.02 | -0.95 | 17.6 | 4.84 | -0.091
CC(C)(O)CNc1nc(Nc2ccnc(C(F)(F)F)c2)nc(-c2cccc(C(F)(F)F)n2)n1 [Enasidenib] | 15.7 | -3.05 | 12.8 | -6.3 | 2.71
NCCc1ccc(O)c(O)c1 [Dopamine (hydrochloride)] | 4.19 | -3.68 | 12.6 | 4.17 | 2.15
C[C@@H]1C[C@H]2[C@@H]3CCC4=CC(=O)C=C[C@]4(C)[C@@]3(Cl)[C@@H](O)C[C@]2(C)[C@@]1(OC(=O)c1ccco1)C(=O)CCl [Mometasone Furoate] | 11.9 | 0.167 | 1.33 | 0.89 | 3.46
O=C(O)CCCc1ccccc1 [Sodium 4-Phenylbutyrate] | -1.36 | 2.31 | -3.38 | 1.43 | 5.24
C#CCN[C@@H]1CCc2ccccc21 [Rasagiline] | 3.5 | 1.96 | 10.2 | 4.46 | 6.27
CC(C)N1CCN(c2ccc(OCC3COC(Cn4cncn4)(c4ccc(Cl)cc4Cl)O3)cc2)CC1 (stereo not given) [Terconazole] | 18 | -1.46 | 2.36 | -6.11 | 0.243
O=P(O)(O)C(O)(Cc1cccnc1)P(=O)(O)O [Risedronate (sodium salt)] | 3.7 | 4.04 | 24.7 | -2.36 | 9.6
Cc1nnc(C(=O)NC(C)(C)c2nc(C(=O)NCc3ccc(F)cc3)c(O)c(=O)n2C)o1 [Raltegravir (potassium salt)] | -0.288 | 1.86 | 0.698 | -5.1 | 5.8
N[C@@H]1CONC1=O [D-Cycloserine] | 6.37 | -2.86 | 4.38 | -2.22 | 10.3

SMILES | difference in excitability [1] | difference in startle response [2] | difference in activity during first hour [3] | difference in habituation to acoustic stimuli [4] | difference [5]
C[C@]12CC[C@@H]3c4ccc(O)cc4C[C@@H](CCCCCCCCC[S+]([O-])CCCC(F)(F)C(F)(F)F)[C@H]3[C@@H]1CC[C@@H]2O (stereo not given in full) [Fulvestrant] | 1.25 | 0.684 | -0.447 | 1.81 | 1.43
C[C@@H](O)[C@H]1C(=O)N2C(C(=O)O)=C(S[C@@H]3CN[C@H](C(=O)N(C)C)C3)[C@H](C)[C@H]12 [Meropenem (hydrate)] | 3.3 | -1.18 | 0.0616 | -0.499 | 3.61
O=C(c1ccccc1)c1ccc2n1CCC2C(=O)O (stereo not given) [Ketorolac (tromethamine salt)] | -0.0297 | 5.09 | -3.37 | 7.86 | -1.11
COC(=O)Nc1nc2cc(C(=O)c3ccccc3)ccc2[nH]1 [Mebendazole] | 9.6 | -4.07 | 8.64 | 0.057 | 4.46
O=C(CCCN1CCC(O)(c2ccc(Cl)cc2)CC1)c1ccc(F)cc1 [Haloperidol] | 17.7 | -2.56 | 12.4 | -7.67 | -5.9
Cc1nc2n(c(=O)c1CCN1CCC(c3noc4cc(F)ccc34)CC1)CCCC2O (stereo not given) [Paliperidone] | 15.4 | 0.117 | 18.6 | 0.732 | 5.58
CC1(C)O[C@@H]2C[C@H]3[C@@H]4CCC5=CC(=O)CC[C@]5(C)[C@@]4(F)[C@@H](O)C[C@]3(C)[C@]2(C(=O)CCl)O1 [Halcinonide] | -1.92 | 2.79 | 7.26 | 9.28 | 6.48
C=CC(=O)N1CCC[C@@H](n2nc(-c3ccc(Oc4ccccc4)cc3)c3c(N)ncnc32)C1 [Ibrutinib] | 14.1 | 0.877 | -6.73 | -6.76 | 9.38
Cc1cc(C)cc(OCC2CNC(=O)O2)c1 (stereo not given) [Metaxalone] | 8.24 | -0.153 | 0.609 | 5.03 | 10.1
NCC(=O)CCC(=O)O [5-Aminolevulinic Acid (hydrochloride)] | 11.2 | 1.8 | 1.6 | -2.9 | 2.93
CN(C)CCOC(C)(c1ccccc1)c1ccccn1 (stereo not given) [Doxylamine (succinate)] | 0.347 | -2.91 | 6.73 | 5.01 | 9.42
OC[C@H]1O[C@@H](c2ccc(Cl)c(Cc3ccc(O[C@H]4CCOC4)cc3)c2)[C@H](O)[C@@H](O)[C@@H]1O [Empagliflozin] | 2.31 | -2.32 | 18.8 | -5.57 | 4.06
COc1cc(Cc2cnc(N)nc2N)cc(OC)c1OC [Trimethoprim] | 2.02 | 3.93 | 12.5 | -7.9 | 12.7
Cc1cccc(C)c1OCC(=O)N[C@@H](Cc1ccccc1)[C@@H](O)C[C@H](Cc1ccccc1)NC(=O)[C@H](C(C)C)N1CCCNC1=O [Lopinavir] | 10.5 | -2.95 | -0.504 | -4.82 | -0.255
CCCN(CCC)CCc1cccc2c1CC(=O)N2 [Ropinirole (hydrochloride)] | 31.3 | -0.638 | -13.7 | -1.82 | -4.31
Nc1ccn([C@@H]2CS[C@H](CO)O2)c(=O)n1 [Lamivudine] | 0.811 | 2.66 | 9.03 | 2.12 | 2.14
CC[C@H](C)[C@@H]1NC(=O)[C@H](Cc2ccc(O)cc2)NC(=O)[C@@H](N)CSSC[C@@H](C(=O)N2CCC[C@H]2C(=O)N[C@@H](CC(C)C)C(=O)NCC(N)=O)NC(=O)[C@H](CC(N)=O)NC(=O)[C@H](CCC(N)=O)NC1=O [Oxytocin (acetate)] | -2.14 | 1 | -5.61 | 2.03 | 4.29
CC(C)(C)NC(=O)[C@@H]1CN(Cc2cccnc2)CCN1C[C@@H](O)C[C@@H](Cc1ccccc1)C(=O)N[C@H]1c2ccccc2C[C@H]1O [Indinavir (sulfate)] | -11.9 | -2.27 | 1.38 | 11.2 | -0.405
Clc1ccc(COC(Cn2ccnc2)c2ccc(Cl)cc2Cl)c(Cl)c1 (stereo not given) [Miconazole (nitrate)] | 9.53 | -10.9 | -23.5 | -11.4 | -18.4
NS(=O)(=O)c1cc(C(=O)O)c(NCc2ccco2)cc1Cl [Furosemide] | 6.1 | -2.57 | 12 | -0.166 | 8.19
CC1(C)O[C@@H]2C[C@H]3[C@@H]4CCC5=CC(=O)C=C[C@]5(C)[C@@]4(F)[C@@H](O)C[C@]3(C)[C@]2(C(=O)CO)O1 [Triamcinolone acetonide] | -3.81 | -2.41 | 12.6 | 3.46 | 7.94
Nc1ncn([C@@H]2O[C@H](CO)[C@@H](O)[C@H]2O)c(=O)n1 [5-Azacytidine] | 6.01 | -4.41 | -3.91 | -4.6 | 0.0811
CN1[C@@H]2CC[C@H]1C[C@@H](OC(c1ccccc1)c1ccccc1)C2 [Benztropine (mesylate)] | -5.24 | -9.21 | 27.7 | -9.38 | -1.29
